JMJD2A Tudor – blocks the human JMJD2A Tudor domain | O75164 | AID 504339 | Potency, µM (doses to about 114 µM), inactives show top-dose activity change, negative = inhibition, hits mostly inhibitors | 390,000 tested, 4.4% active | AlphaScreen JMJD2A-Tudor / H3K4me3 peptide binding; also: potency is read from the fitted curve at half-maximal effect; % is scaled to controls: 0 for no effect and ±100 for the full control effect; nearly all actives have a fitted effect of over 50% in size
Six1-Eya2 inh – blocks human Six1 binding to Eya2; AlphaScreen GST-Six1/His-Eya2 binding, biochemical; hits give low values; 360,000 tested, 0.56% active; AID 651725; Q15475+O00167; activity change, % (concentration not given with the values); in the data active = activity change below about -65%; inconclusive = mostly about -30% to -63%; also: % is scaled to controls: 0 for no effect and ±100 for the full control effect
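AlphaScreen with GST-Six1 and His-Eya2 (5X mix: 250 nM and 500 nM), glutathione donor and nickel acceptor beads; buffer 50 mM Tris pH 8.0, 300 mM NaCl, 1 mM TCEP; 1 h at 37 C in the dark.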
G9a block – inhibitors of human histone lysine methyltransferase G9a | AID 504332 | 350,000 tested, 8.8% active | G9a H3K9 monomethylation, AlphaScreen, 2 h | Potency, µM (doses to about 102 µM), inactives show top-dose activity, negative = inhibition, usual class: inhibitors; also: potency is read from the fitted curve at half-maximal effect; % is scaled to controls: 0 for no effect and ±100 for the full control effect; nearly all actives have a fitted effect of over 75% in size
Target sequence (Q96KQ7 913-1193 limits assumed): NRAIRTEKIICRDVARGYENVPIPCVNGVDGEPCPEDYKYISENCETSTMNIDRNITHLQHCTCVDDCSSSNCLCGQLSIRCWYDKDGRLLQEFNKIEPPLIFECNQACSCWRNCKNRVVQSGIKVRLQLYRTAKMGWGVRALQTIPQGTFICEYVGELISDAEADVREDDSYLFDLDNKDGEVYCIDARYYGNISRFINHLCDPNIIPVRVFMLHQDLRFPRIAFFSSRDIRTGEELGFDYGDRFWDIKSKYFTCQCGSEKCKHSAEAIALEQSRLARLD
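AlphaScreen read-out: biotin-H3K9 peptide (500 nM) methylation by 20 nM enzyme with 20 uM SAM, 2 h at room temperature after 15 min compound preincubation; anti-monomethyl H3K9 antibody plus donor/acceptor beads, 10 min dark.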
HP1b binding inh – blocks HP1-beta chromodomain binding to methylated histone tails; P83916; AlphaScreen HP1-beta / biotin-H3K9me3 peptide binding; Potency, µM (series often up to 114 µM), inactives show at the top dose activity change, negative = inhibition, actives largely listed as inhibitors; 390,000 tested, 0.56% active; AID 540317; also: potency is read from the fitted curve at half-maximal effect; nearly all actives have a fitted effect of over 70% in size
Target sequence (P83916 whole entry, looked up): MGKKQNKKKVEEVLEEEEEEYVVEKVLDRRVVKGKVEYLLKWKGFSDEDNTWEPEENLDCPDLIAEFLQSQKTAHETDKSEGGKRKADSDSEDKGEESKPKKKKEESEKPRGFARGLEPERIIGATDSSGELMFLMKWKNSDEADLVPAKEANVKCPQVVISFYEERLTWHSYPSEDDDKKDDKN
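HP1-beta protein (50 nM final) preincubated 30 min at room temperature with biotinylated H3(1-18)K9me3 peptide (50 nM) in PBS pH 7.4, 0.01% Tween-20, then compound added for 30 min. AlphaScreen streptavidin donor/nickel chelate acceptor beads (10 ug/mL final), 30 min dark, luminescence read.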
CtBP-E1A inh – CtBP/E1A binding inhibition. AlphaScreen GST-E1A/His-CtBP binding, 1536-well; hits give low values. activity change, % (test concentration not listed). 340,000 tested, 0.49% active; in the data active = activity change below about -65%; inconclusive = mostly about -30% to -63%; also: % is scaled to controls: 0 for no effect and ±100 for the full control effect
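Steps: dispense buffer (Tris pH 8.0, NaCl 300 mM, TCEP 1 mM, BSA, Tween 20); add 5X protein mix (GST-E1A, His-CtBP, 125 nM each); pin 23 nL compound; 2 h at 37 °C, dark; add 5X beads (50 ug/mL); 1 h; read.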
BAZ2B inh – blocks human BAZ2B; 360,000 tested, 4.4% active; Q9UIF8; Potency, µM (highest dose often 114 µM), inactives show at the highest dose activity change, negative = inhibition, usual class: inhibitors; AID 504333; AlphaScreen BAZ2B-H3K14Ac peptide displacement; also: potency is read from the fitted curve at half-maximal effect; % is scaled to controls: 0 for no effect and ±100 for the full control effect; nearly all actives have a fitted effect of over 60% in size
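Inhibition is scored as reduced AlphaScreen emission. The BAZ2B/b-H3(5-23)K14Ac complex (50 nM each) in PBS pH 7.4, 0.01% Tween-20 meets compound (up to 110 uM) for 30 min at RT before bead addition.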
The depositor's hits bear a star; ? = inconclusive; / = no result given; ! = not active in a repeat; [ ] = remark or other dose. In the library only some 10% were active in any assay of this set; here they are far more common. Unless noted, calls follow the shape of the dose curve; as a rule, active = well fitted inhibition curve with a large enough effect; inconclusive = small, poorly fitted or top-dose-only effect; inactive = no such curve, though single readings can be large or run the other way.

SMILES	JMJD2A Tudor	Six1-Eya2 inh	G9a block	HP1b binding inh	CtBP-E1A inh	BAZ2B inh
COCCN(C(=O)COC(=O)CNC(=O)c1cccs1)c1c(N)n(Cc2ccccc2)c(=O)[nH]c1=O	-10.3%	3.2	11.2µM*	-6.6%	-5.0	-1.3%
CCCOc1ccc(C2/C(=C(/O)c3ccccc3)C(=O)C(=O)N2CCCN(C)C)cc1OC (stereo not given)	-9.9%	-0.5	/	55.2%	2.3	/
CC(=O)c1ccc(N2C(=O)C3C(C2=O)C(C(=O)c2ccc(Cl)cc2)N2CCCC32)cc1 (stereo not given)	-18.5%[11.4 µM]	-9.1	?	-16.1%	5.9	?
CCN(CC)C(=O)c1sc2c(c1C)c(=O)n(CCc1ccccc1)c(=O)n2Cc1cc(C)ccc1C	-25.3%	/	9.7%[59 µM]	15.4%	/	0.1%
COc1cc(CNC2CCCc3ccccc32)cc(OC)c1OC (stereo not given)	10µM*	5.3	?	?	11.2	70.8µM*
COc1ccc(C(=O)Nc2ccc(/C(C)=N/NC(=O)c3ccncc3)cc2)cc1	/	/	22.4µM*	/	/	50.1µM*
CCOC(=O)c1cccc(NC(=O)CSc2nnc(CNc3ccc(C)cc3)n2CC)c1	-24.4%	-7.5	?	12.6%	-21.7	50.1µM*
CCCN1C(=O)/C(=C/c2ccc(N3CCOCC3)cc2)NC1=S	-18.6%	12.6	-4.0%[59 µM]	46.9%	13.7	-37.8%
O=C(C[n+]1cccc2ccccc21)c1ccc(NC(=O)c2ccccc2)cc1	-8.7%	-6.5	25.1µM*	39.5%	-10.1	-24.5%
COc1cccc(Oc2cc(NN3CCCCC3)c([N+](=O)[O-])cc2[N+](=O)[O-])c1OC	?	-16.1	39.8µM*	-26.6%	-20.8	8.91µM*
Cc1ccccc1Cn1c(=O)n(Cc2ccc3c(c2)OCO3)c(=O)c2oc3ccccc3c21	0.0%	/	5.7%[59 µM]	42.1%	/	?
COCCCNC(=O)CSc1nc(-c2ccc(OC)cc2)[nH]c1-c1ccc(OC)cc1	-29.8%	/	-6.8%[59 µM]	1.4%	/	-33.9%
Cc1ccc(NC(=O)Nc2ccccc2)cc1[N+](=O)[O-]	-13.0%	-4.7	8.8%[59 µM]	15.8%	1.0	-28.3%
Cc1c(Br)c(O)c(Br)c2sc(=O)oc12	44.7µM*	?	3.55µM*	28.2µM*	-9.7	?
COc1ccc(NC(=O)/C(C#N)=C\c2ccc(OCc3ccc(C(=O)O)cc3)c(OC)c2)cc1	?	-5.0	?	?	-20.4	?
COc1ccc(S(=O)(=O)Nc2nc3ccccc3nc2Nc2cccc(C(=O)O)c2)cc1	-6.0%	-15.8	44.7µM*	53.5%	/	-18.9%[57.1 µM]
NC(=S)Nc1cccc(F)c1	-2.1%	7.2	?	15.3%	4.7	-10.3%
COC(=O)C1CCN(Cc2ccc(C)cc2)CC1	-15.5%	14.0	1.6%[59 µM]	38.4%	-4.8	2.6%
Cc1cccc(NC(=O)c2nc[nH]c2C(=O)Nc2cccc(C)c2)c1	-10.1%	10.3	-23.2%	31.1%	-24.6	?
O=C(NCCn1cc(SCc2ccccc2F)c2ccccc21)c1cccs1	-16.0%	/	-15.2%[59 µM]	46.2%	/	-15.7%
CCCOc1cccc(C(=O)NC(=S)Nc2ccc(N3CCN(C)CC3)cc2)c1	?	17.4	-15.7%[59 µM]	?	0.7	-12.2%
CC1CCN(C(=O)c2ccc3c(c2NCCO)C(=O)c2ccccc2C3=O)CC1	44.7µM*	?	?	?	?	31.6µM*
COc1cc2c(cc1OC)n(CC(=O)c1cccc(Cl)c1)c(=O)n1nc(CCn3nc(C)cc3C)nc21	-10.7%	/	10.5%[59 µM]	22.8%	/	-2.7%
COc1ccc(S(=O)(=O)N2CCC(c3nnc(-c4ccccc4C)o3)CC2)c(OC)c1	-12.6%	/	8.91µM*	33.3%	/	-18.7%
NC(=O)c1c(NC(=O)c2ccccc2)sc2c1CCC2	-12.5%	-10.8	-43.6%	67.5%	-7.9	?
SMILES	JMJD2A Tudor	Six1-Eya2 inh	G9a block	HP1b binding inh	CtBP-E1A inh	BAZ2B inh
Cc1cc(=O)[nH]c(Nc2c(C)n(C)n(-c3ccccc3)c2=O)n1	1.1%	-14.5	21.7%[12.7 µM]	15.2%	17.0	-4.9%
COc1cc(CNC(C)c2ccccc2)cc(Br)c1OCc1ccccc1 (stereo not given)	80.0%	16.1	20.1%	118.8%	25.2	44.8%
COc1ccc(CNC(=O)c2ccc3c(c2)CCN3S(=O)(=O)c2ccc(C)cc2)cc1	-7.2%	/	7.2%[59 µM]	35.1%	/	-17.6%
Cc1c(-c2ccccc2)n[nH]c1C(=O)NN	-4.3%	-12.5	39.8µM*	36.4%	-8.2	-23.6%
CN(C)c1ccc(/C=C(\NC(=O)c2ccccc2)C(=O)NCc2ccncc2)cc1	-30.8%	2.0	28.2µM*	-6.9%	-1.1	-21.7%
Cc1ccc(NC(=O)CSc2nccn2-c2ccccc2)cc1	?	/	?	-25.9%	/	?
CCn1ccnc1CN(C)Cc1cn(-c2ccc(C)cc2)nc1-c1cccc(C)c1	?	-19.0	31.6µM*	?	-18.6	39.8µM*
COCCSc1ccccc1C(=O)Nc1cc(C)ccn1	2.7%	18.9	-22.0%	31.9%	3.7	5.4%
COc1ccc(-n2c(C)c([N+](=O)[O-])c3ccc(O)c(CN4CCCCC4)c32)cc1	?	-9.0	25.1µM*	?	-7.3	?
CC1=C(CC(=O)O)c2cc(F)ccc2/C1=C\c1ccc(S(C)=O)cc1 (stereo not given)	-32.4%	1.4	8.44µM*!	27.3%	-0.2	0.4%
CCOC(=O)c1c(N)sc(N)c1C(=O)OCC	?	-8.1	3.16µM*	8.91µM*	-4.6	50.1µM*
COc1cccc(-c2cc(C(=O)NC3CC3)c3ccccc3n2)c1	-1.4%	1.3	/	26.1%	2.5	-8.2%
O=C(Cc1nn[nH]n1)NCc1ccccc1Cl	-7.5%	-3.2	-6.4%[12.7 µM]	29.9%	3.1	50.1µM*
O=C(O)CSC1=NC(=Nc2ccc(Cl)cc2)C2(CCCCC2)N1c1cccc(C(=O)O)c1	22.4µM*	10.4	4.47µM*	?	1.7	?
COc1ccc(-c2ccnc3cc(C(=O)O)nn23)cc1	-4.9%	-3.1	-18.1%	13.5%	-1.8	?
COc1ccc(CCn2c(-c3ccc(C(C)(C)C)cc3)n[nH]c2=S)cc1OC	17.8µM*	-4.0	?	-31.3%	0.5	-15.7%
CCC(OC(=O)c1cccs1)C(=O)NCc1ccco1 (stereo not given)	-11.4%	-3.7	-4.7%[12.7 µM]	29.2%	7.7	4.6%
O=c1cc(N2CCN(c3ccc(F)cc3)CC2)[nH]c(=O)n1-c1cccc(Br)c1	-35.8%	/	-1.2%[59 µM]	-1.7%[57 µM]	/	-2.3%

From PubChem BioAssay
